This is one part of a sample in which hits are shown more often than they occur.
LmPK inhibitor – inhibitors of Leishmania mexicana pyruvate kinase; purified LmPK, Kinase-Glo ATP luminescence, 1 h; Potency, µM (top dose mostly 57.5 µM), without a hit: at the top dose activity change, negative = inhibition, most hits filed as inhibitors; Q27686; 290,000 compounds, 0.37% hits; further: potency means the concentration at half of the fitted maximal effect; on the % scale 0 is the no-effect control and ±100 the full control effect
Target sequence (Q27686 whole entry, looked up): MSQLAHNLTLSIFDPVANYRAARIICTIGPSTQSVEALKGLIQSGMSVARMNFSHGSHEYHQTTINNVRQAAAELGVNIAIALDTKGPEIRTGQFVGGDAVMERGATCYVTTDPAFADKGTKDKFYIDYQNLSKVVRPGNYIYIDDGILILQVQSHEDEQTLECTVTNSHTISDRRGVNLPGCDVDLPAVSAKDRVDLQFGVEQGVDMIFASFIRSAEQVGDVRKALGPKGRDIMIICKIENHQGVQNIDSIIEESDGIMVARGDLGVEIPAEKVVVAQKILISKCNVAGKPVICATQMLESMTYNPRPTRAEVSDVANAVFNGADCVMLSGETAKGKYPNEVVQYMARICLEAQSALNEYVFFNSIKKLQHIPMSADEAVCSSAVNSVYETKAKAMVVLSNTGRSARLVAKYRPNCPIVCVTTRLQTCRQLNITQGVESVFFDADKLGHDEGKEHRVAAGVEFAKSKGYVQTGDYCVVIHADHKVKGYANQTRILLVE
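Screened at intermediate enzyme activity to detect both inhibitors and activators: LmPK at 0.1 nM, with a 0.5 nM enzyme column as activation reference. PEP 0.5 mM, ADP 0.1 mM; ATP detected by luminescence after 1 h.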
FBPA Giardia inh – inhibitors of Giardia lamblia fructose-1,6-bisphosphate aldolase; purified Giardia FBPA; 290,000 compounds, 0.71% hits; A8B2U2; Potency, µM (highest dose often 59.6 µM), for inactives: at the top dose activity, negative = inhibition, most hits filed as inhibitors; AID 2451; further: potency means the concentration at half of the fitted maximal effect; on the % scale 0 is the no-effect control and ±100 the full control effect; nearly all actives have a fitted effect of over 55% in size
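40 nM FBPA preincubated 10 min at RT with compound (up to 57.5 uM final), then substrate plus GAPDH/TPI/NAD/arsenate coupling and diaphorase/resazurin added. Fluorescence read after 20 min at RT, 525/598 nm.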
Sm TGR inh – blocks Schistosoma mansoni thioredoxin glutathione reductase. Q962Y6. purified TGR, DTNB reduction, TNB absorbance 405 nm. Potency, µM (top dose mostly 114 µM), inactives show at the highest dose activity change, negative = inhibition, hits mostly inhibitors. 360,000 compounds, 3% hits. AID 485364; further: potency means the concentration at half of the fitted maximal effect; on the % scale 0 is the no-effect control and ±100 the full control effect; nearly all actives have a fitted effect of over 60% in size
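First, TGR (20 nM dispensed) and NADPH were mixed with compound. Second, a 15 min room-temperature incubation followed. Third, further NADPH and then DTNB were added to start the reaction. Finally, TNB absorbance was monitored kinetically.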
TbPYK inhibitor – inhibitors of Trypanosoma brucei pyruvate kinase; Q57TT1; TbPYK enzyme, Kinase-Glo Plus ATP luminescence, 45 min; Potency, µM (top dose mostly 76.8 µM), without a hit: at the highest dose activity, negative = inhibition, usual class: inhibitors; 410,000 compounds, 0.12% hits; AID 624173; further: potency means the concentration at half of the fitted maximal effect; on the % scale 0 is the no-effect control and ±100 the full control effect; nearly all actives have a fitted effect of over 50% in size
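TbPYK + substrate in 50 mM TEA pH 7.2, 100 mM KCl, 10 mM MgCl2, 0.05% BSA, 0.01% Tween-20; cpd pinned; ADP 130 uM final; 45 min RT; Kinase-Glo Plus 10 min; luminescence endpoint.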
Shiga inhibitor – blocks Shiga toxin action in Vero cells; AID 2315; inhibition, % at 38.7 µM; 290,000 compounds, 9.2% hits; Vero cells, Shiga toxin protein synthesis inhibition reporter; in the data active means inhibition mostly above about 28%, no sharp cut-off; inactive means mostly below about 43%; further: 0% is about no effect
CHX counter – counter-screen for Shiga toxin inhibitors: cycloheximide protein synthesis inhibition; 300,000 compounds, 12% hits; cell reporter, cycloheximide protein synthesis inhibition counterscreen; max response, %; in the data active means max response mostly above about 13%, no sharp cut-off; inactive means mostly below about 14%; further: read at 38.3 µM for the half of the compounds with a filed dose; 0% is about no effect
* hit, by the source's call; ? = inconclusive; . = no result shown; [ ] = remark or other dose. Unless noted, the call rests on the fitted dose curve; in most records, active means well fitted curve in the direction sought with a large enough effect; inconclusive means small, poorly fitted or top-dose-only effect, or another doubt; inactive means no such curve, though single readings can be large; an effect the other way counts as inactive or inconclusive.

SMILES	LmPK inhibitor	FBPA Giardia inh	Sm TGR inh	TbPYK inhibitor	Shiga inhibitor	CHX counter
CCN(CC(=O)NCc1ccc(Cl)cc1)C(=O)CCc1ccccc1	0%	-1%	-2%	-10%	-2	1
COc1ccc(Oc2ncc3nc(CCc4ccccc4)c(=O)n(C)c3n2)cc1	.	2%	.	1%	.	.
COc1ccc(/C=N/c2oc(-c3ccccc3)cc2C#N)cc1	2%	-8%	-21%	-2%	28	16*
COc1ccccc1NC(=O)Nc1ccc(N2CCOCC2)cc1	-7%	-8%	-5%	-9%	84*	51*
COc1ccccc1N1CCN(/N=C/c2cccc(Cl)c2)CC1	6%	-4%	-1%	1%	151*	38*
CC(=O)c1ccc(Nc2nc(-c3cccnc3)cs2)cc1	1%	-6%	4%	1%	20	22*
Oc1cccc(N2Cc3ccccc3C2)c1	-23%	-8%	10µM*	-8%	31*	11
COc1ccc(CCN2CC(C(=O)N(C)CC(=O)Nc3ccc(F)c(F)c3F)CC2=O)cc1OC (stereo not drawn)	.	.	.	3%	.	.
CCC(C)Sc1ccc([C@H]2N[C@@](Cc3ccccc3)(C(=O)OC)[C@H]3C(=O)N(CC)C(=O)[C@@H]23)cc1OC (stereo partly drawn)	.	.	-23%	-4%	.	.
CNC(=O)c1cc(C(=O)c2ccc(Cl)cc2)c[nH]1	-3%	3%	-29%	-4%	56*	24*
CS/C(N)=N/N=C/c1c(O)ccc2ccccc12	7%	-9%	-22%	-7%	58*	29*
O=C(N/N=C/c1ccc(-c2ccc([N+](=O)[O-])cc2)o1)[C@H]1C[C@@H]1c1ccccc1	0%	-3%	-8%	-11%	13	-3
COc1ccc(NC2CCCN(C(=O)CCN3Cc4ccccc4C3=O)C2)cc1 (stereo not drawn)	-4%	-8%	-2%	0%	9	14
COc1cc(N)ccc1-c1cc2ccccc2oc1=O	-1%	1%	-1%	2%	27	10
CC(=O)c1ccc(NCC2COc3ccccc3O2)c([N+](=O)[O-])c1 (stereo not drawn)	1%	-1%	-6%	-4%	57*	31*
COc1ccc(NC(=O)N2CCCC2C(=O)Nc2ccc(C)cc2C)cc1 (stereo not drawn)	0%	4%	2%	-6%	-6	-6
COc1cc(OC)cc(C(=O)N2CCC(C(=O)NCCc3ccccc3)CC2)c1	1%	14%	6%	4%	.	24*
COc1cccc(CCc2ccccc2OCC[C@@H]2C[C@@H](O)CN2C)c1	.	-12%	.	.	.	.
O=C1c2ccccc2C(=O)c2c1cccc2N(CCO)CCO	-12%	-25%	-9%	-7%	15	13
Nc1nnc(SCc2cccc(C(F)(F)F)c2)s1	4%	0%	-16%	0%	18	11*
Cc1ccc2nc(NC(=O)c3cccs3)sc2c1	?	-2%	0%	3%	80	25
COCOCCn1cc(CN2CCS(=O)(=O)N(Cc3ccc(-c4ccc(OC)c(OC)c4)cc3)C(CC(C)C)C2=O)nn1 (stereo not drawn)	.	.	.	-7%	.	.
C/C(=N\Nc1ccc(Cl)c(C(=O)O)c1)c1cccc2ccccc12	16%	-14%	?	7%	45	12*
Cc1cc(OCC(=O)N2CCOCC2)ccc1[N+](=O)[O-]	0%	5%	-3%	-3%	58*	25*
O=[N+]([O-])c1ccc(Cl)c(/C=N/N2CCN(Cc3ccccc3Cl)CC2)c1	9%	1%	10%	-2%	-17	-4
SMILES	LmPK inhibitor	FBPA Giardia inh	Sm TGR inh	TbPYK inhibitor	Shiga inhibitor	CHX counter
CCSc1ncnc2c1oc1ccccc12	5%	1%	-20%	1%	9	2
CCN(CC(=O)Nc1c(F)cccc1F)C(=O)CCNC(=O)c1ccc([N+](=O)[O-])cc1	.	.	-1%	2%	.	.
CC(=O)c1ccc(S(=O)(=O)Nc2cccc(-c3ccc(N4CCCCCC4)nn3)c2)cc1	.	.	3%	0%	.	.
Cc1cc(N)ccc1-c1cc2ccccc2oc1=O	-3%	-4%	-4%	-1%	.	17*
CO/C(N)=C(\C#N)N=Cc1ccccc1Cl	-6%	-9%	-21%	0%	49	21*
COc1ccc(N2CCN(C(=O)C3CCN(C(=O)c4ccc([N+](=O)[O-])cc4)CC3)CC2)cc1	-3%	-8%	-28%	-1%	10	2
CCN(CC)C(=O)/C(C#N)=C/c1cc(O)c(O)c([N+](=O)[O-])c1	.	.	.	3%	.	.
C#CCn1cnc2c(cnn2-c2ccc(C)c(C)c2)c1=O	0%	4%	-16%	-2%	141*	35*
COC(=O)c1c(C)[nH]c(C(=O)/C=C/c2cccc(Cl)c2)c1C	-1%	4%	-15%	-7%	62*	39*
O=C1N(c2ccc(Cl)cc2)C(c2cccnc2)N2CCCN12 (stereo not drawn)	-6%	8%	-3%	2%	108*	26
CN(CCOC(=O)/C=C/c1ccco1)Cc1ccccc1	14%	-22%	2.5µM*	-4%	-2	-1
S=C(NNC(=S)Nc1ccccc1)Nc1ccccc1	-5%	29%	8%	-16%	56*	42*
CN(CCOC(=O)c1ccco1)Cc1ccccc1	-2%	-21%	0%	31%	-5	1
CC(C)Oc1ccccc1/C=N/NC(=O)c1ccccc1Cl	0%	-14%	2%	-2%	15	12*
Cc1ccccc1OC(=O)CSc1nnc(-c2cccs2)o1	.	.	-4%	4%	.	.
CCOC(=O)OCC1OC(c2ccccc2)C=CC1Oc1cccc(N(C)C)c1 (stereo not drawn)	.	-5%[12.9 µM]	.	.	.	.
CCCOc1cccc(C2C(C(=O)c3ccc(C)o3)=C(O)C(=O)N2c2nc(C)c(C(C)=O)s2)c1 (stereo not drawn)	5%	?	35µM*	-9%	-8	1
S=c1[nH]nc(Cc2ccccc2)n1-c1ccc(Cl)cc1	-16%	7%	5%	2.8µM*	-17	-2
N#Cc1ccc(NC(=O)c2cc(=O)c3ccccc3o2)cc1	0%	2%	7%	3%	-8	1
COC(=O)c1ccc(C(=O)OC)c(NC(=O)C2CC(=O)N(C3CCCC3)C2)c1 (stereo not drawn)	.	.	.	-4%	.	.
c1ccc(-c2ccc(-c3nc(-c4ccccn4)no3)cc2)cc1	14µM*	-2%	-1%	?	-6	-8
COc1ccc(-c2noc(Cc3cccs3)n2)cc1	-1%	1%	6%	13%	82*	32*
O=C(Nc1cccnc1)c1cc(-c2ccc(Cl)cc2)on1	0%	2%	-2%	-2%	152*	40*
O=S(=O)(NCCSc1nnnn1-c1ccccc1)c1cccs1	-2%	1%	0%	4%	43*	33*
Cc1ccc(-c2nc(CSCC(=O)N3CCCC3)c(C)o2)cc1	-8%	-5%	-20%	.	37	13
CCNC(=O)C/C(C)=N/NC(=O)C12CC3CC(CC(C3)C1)C2	1%	-3%	?	-5%	41	20*

High-throughput results as filed in PubChem BioAssay.
